As usually defined, the inhibition is the drop in the measured response relative to a control, in per cent.

Insulin-like growth factor 1 receptor (Homo sapiens), sequence (P08069 31-736 limits assumed): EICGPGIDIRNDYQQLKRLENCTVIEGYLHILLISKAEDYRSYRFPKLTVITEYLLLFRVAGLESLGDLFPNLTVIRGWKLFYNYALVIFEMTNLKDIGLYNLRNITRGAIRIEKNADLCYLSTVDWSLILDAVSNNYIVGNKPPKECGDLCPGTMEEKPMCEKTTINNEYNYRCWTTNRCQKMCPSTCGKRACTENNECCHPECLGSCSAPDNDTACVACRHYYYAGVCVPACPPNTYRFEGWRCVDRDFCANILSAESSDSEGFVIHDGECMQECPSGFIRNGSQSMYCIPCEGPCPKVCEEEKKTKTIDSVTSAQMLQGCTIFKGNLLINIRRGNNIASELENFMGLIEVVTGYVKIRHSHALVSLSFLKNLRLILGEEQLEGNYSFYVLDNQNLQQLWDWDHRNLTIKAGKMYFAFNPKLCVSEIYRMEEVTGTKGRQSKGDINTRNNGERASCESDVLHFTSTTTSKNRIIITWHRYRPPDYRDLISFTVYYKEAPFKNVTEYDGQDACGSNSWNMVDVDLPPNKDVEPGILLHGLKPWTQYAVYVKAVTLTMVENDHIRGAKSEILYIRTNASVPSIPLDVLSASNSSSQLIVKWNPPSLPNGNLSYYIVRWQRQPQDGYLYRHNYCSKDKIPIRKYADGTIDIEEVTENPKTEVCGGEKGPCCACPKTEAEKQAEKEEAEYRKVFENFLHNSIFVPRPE
Insulin-like growth factor 1 receptor (Homo sapiens), sequence (P08069 741-1367 limits assumed): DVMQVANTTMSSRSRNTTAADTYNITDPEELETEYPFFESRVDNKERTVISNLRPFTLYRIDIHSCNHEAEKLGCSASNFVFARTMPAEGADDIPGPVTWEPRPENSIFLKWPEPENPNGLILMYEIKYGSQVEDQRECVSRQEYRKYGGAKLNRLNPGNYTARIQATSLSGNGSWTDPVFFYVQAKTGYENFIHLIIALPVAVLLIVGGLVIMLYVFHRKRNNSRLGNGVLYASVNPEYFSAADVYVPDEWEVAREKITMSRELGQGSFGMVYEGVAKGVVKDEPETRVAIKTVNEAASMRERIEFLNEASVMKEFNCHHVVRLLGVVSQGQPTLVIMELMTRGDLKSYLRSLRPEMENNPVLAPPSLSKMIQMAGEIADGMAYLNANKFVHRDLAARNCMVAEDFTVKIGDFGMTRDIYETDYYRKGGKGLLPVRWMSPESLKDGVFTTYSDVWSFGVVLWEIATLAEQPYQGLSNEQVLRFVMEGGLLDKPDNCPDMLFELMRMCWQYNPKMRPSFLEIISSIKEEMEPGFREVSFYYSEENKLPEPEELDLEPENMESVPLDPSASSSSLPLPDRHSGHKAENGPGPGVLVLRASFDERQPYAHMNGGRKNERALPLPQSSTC

The first assay concerns the target Insulin-like growth factor 1 receptor (Homo sapiens) (UniProt P08069). The following applies: at 1 µM.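 Further: each value is a mean percent inhibition.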
`COc1cc2ncn(-c3cc(OCc4cccs4)c(C(N)=O)s3)c2cc1OC`: the inhibition is -6.38%. Still for that read-out and setting: the value for `COc1cc(C)c(N(C)C(=O)CN(C)C)cc1Nc1nc(Nc2cccc(F)c2C(N)=O)c2cc[nH]c2n1` was 81.6%; that for `CN(C)CCCNc1nccc(-c2c(-c3ccc(F)cc3)nn3cc(C(F)(F)F)ccc23)n1` was -5.52%; that for `COc1cccc(/C=N/Nc2ncnc3c2cnn3-c2cccc(OC)c2)c1` was 1.32%. On the same count and under the same terms, to `CCC(=O)Nc1ccc(C)c(-c2ccc(C(=O)NCC3CC3)cc2)c1` belongs 1.32%. As for `CCS(=O)(=O)c1ccc(OC)c(Nc2ncc(-c3cccc(-c4ccccc4F)c3)o2)c1`, the inhibition came out at 3.39%.

As for `C#Cc1cccc(Nc2ncnc3ccc(OCCCCNCCS(C)(=O)=O)cc23)c1`, the inhibition is -2.48%. As to `CS(=O)(=O)CCNCc1ccc(-c2ccc3ncnc(Nc4ccc(OCc5ccccc5)c(Br)c4)c3c2)o1`, the inhibition was -5.4%. Same read-out and setting: to `COc1cc2ncn(-c3cc(OCCc4ccccc4)c(C(N)=O)s3)c2cc1OC` belongs 2.07%; to `NS(=O)(=O)c1ccc(N/N=C2\C(=O)Nc3ccc(-c4cnco4)cc32)cc1`, -2.26%.

Regarding `Cc1ccc(C(=O)NC2CCC2)cc1-c1ccc(C(=O)NCC2CC2)cc1`, the inhibition was 3.83%. On the same count and under the same terms, to `COc1ccc2cc(-c3c(-c4ccncc4)nc(-c4ccc([S+](C)[O-])cc4C)n3C)ccc2c1` (configuration not stated) belongs 1.27%; to `COc1cc(N2CCN(C(C)C)CC2)ccc1Nc1nc(Nc2ccc(F)cc2C(=O)NC[C@@H](O)CO)c2cc[nH]c2n1`, 92.6%. Same read-out and setting: to `COc1ccc2ncn(-c3cc(O[C@H](C)c4ccccc4Cl)c(C(N)=O)s3)c2c1` belongs -6.53%; to `Fc1ccc(-c2nc3n(c2-c2ccncc2)CCS3)cc1`, -4.05%. As to `CN1CCN(CCCNc2nc3ccc(Oc4ccc(NC(=O)Nc5cc(C(F)(F)F)ccc5F)cc4)cc3[nH]2)CC1`, the inhibition was -7.78%. The same measure, in the same setting: to `Fc1ccc(-c2c(-c3ccncc3)nc3n2CCS3)cc1` belongs -5.03%. The same measure, in the same setting: to `NCc1ccc(-n2c(-c3nonc3N)nc3cnccc32)cc1` belongs 8.21%. With `CCS(=O)(=O)c1ccc(OC)c(Nc2ncc(-c3ccccc3Cl)o2)c1`, the inhibition turned out to be 5.87%. Regarding `Fc1ccc(-c2ncn(C3CCNCC3)c2-c2ccnc(Oc3ccc(F)c(F)c3)n2)cc1`, the inhibition is -4.9%.

Turning to `Fc1ccc(-c2ncn(C3CCNCC3)c2-c2ccnc(Oc3ccc(Oc4ccccc4)cc3)n2)cc1`, the inhibition was found to be 1.58%. On the same count and under the same terms, to `C[C@@H](Oc1cc(-n2cnc3ccc(OC4CCN(C)CC4)cc32)sc1C(N)=O)c1ccccc1Cl` belongs 0.05%; to `c1ccc(-c2n[nH]cc2-c2ccnc(-c3ccc(OCCN4CCOCC4)cc3)c2)nc1`, -2.14%. The same measure, in the same setting: the value for `c1ccc(Oc2ccc(Nc3ncc(-c4ccccc4)o3)cc2)cc1` was 2.01%; that for `COc1cccc(-n2cnc3c(N/N=C/c4ccncc4)ncnc32)c1` was -8.19%.

In the case of `C[C@@H](Oc1cc(-n2cnc3ccc(OCC4CCN(C)CC4)cc32)sc1C(N)=O)c1ccccc1Cl`, the inhibition worked out at 7.27%. Still for that read-out and setting: the value for `CCN(CC)Cc1ccc(Nc2nccc(-c3cnn4ncccc34)n2)cc1` was 54.6%; that for `Cc1nnc(-c2ccc(C)c(-c3ccc(C(=O)NCc4ccc(Cl)cc4)cc3)c2)o1` was -3.35%. Consider `O=C(Nc1n[nH]c2cc(-c3ccccc3)ccc12)C1CC1`, for which the inhibition amounted to 11.2%. For the compound `COc1cc(Nc2ncc3c(C)nc(-c4cccc(Oc5ccccc5)c4)n3n2)cc(OC)c1OC`, the inhibition is 5.13%. Regarding `CN(C)c1ccc2c(c1)/C(=C/Nc1ccc(S(N)(=O)=O)cc1)C(=O)N2`, the inhibition stood at 11.9%. On the same count and under the same terms, to `CNC(=O)c1cncc(/C=C/c2c(C)cccc2C)c1` belongs -5.13%; to `COc1cc(Nc2ncc3c(C)nc(-c4cccc(C(F)(F)F)c4)n3n2)cc(OC)c1OC`, 5.74%.

In another assay the target is Insulin receptor (Homo sapiens) (UniProt P06213). The following applies: at 0.1 µM.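 Further: reported values are averages of replicate inhibition measurements against the insulin receptor.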
Insulin receptor (Homo sapiens), sequence (P06213 28-758 limits assumed): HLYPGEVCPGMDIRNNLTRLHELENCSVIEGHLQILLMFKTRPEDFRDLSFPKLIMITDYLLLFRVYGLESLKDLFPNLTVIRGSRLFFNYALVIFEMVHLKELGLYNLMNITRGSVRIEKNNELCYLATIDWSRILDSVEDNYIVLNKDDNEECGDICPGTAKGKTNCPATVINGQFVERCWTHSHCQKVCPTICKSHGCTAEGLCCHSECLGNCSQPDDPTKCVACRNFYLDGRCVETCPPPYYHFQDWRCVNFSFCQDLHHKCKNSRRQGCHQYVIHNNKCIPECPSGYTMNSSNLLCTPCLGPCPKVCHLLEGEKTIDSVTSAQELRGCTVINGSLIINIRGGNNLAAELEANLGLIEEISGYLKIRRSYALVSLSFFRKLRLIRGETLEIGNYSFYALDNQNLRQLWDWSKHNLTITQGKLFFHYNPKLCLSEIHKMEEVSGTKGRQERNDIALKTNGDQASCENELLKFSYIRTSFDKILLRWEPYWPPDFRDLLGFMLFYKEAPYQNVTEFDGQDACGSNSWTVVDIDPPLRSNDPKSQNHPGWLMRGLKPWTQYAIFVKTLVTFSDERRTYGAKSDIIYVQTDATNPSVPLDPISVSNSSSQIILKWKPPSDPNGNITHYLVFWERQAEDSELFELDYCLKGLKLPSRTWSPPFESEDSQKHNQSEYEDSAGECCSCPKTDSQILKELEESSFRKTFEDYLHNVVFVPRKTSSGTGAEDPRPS
Insulin receptor (Homo sapiens), sequence (P06213 763-1382 limits assumed): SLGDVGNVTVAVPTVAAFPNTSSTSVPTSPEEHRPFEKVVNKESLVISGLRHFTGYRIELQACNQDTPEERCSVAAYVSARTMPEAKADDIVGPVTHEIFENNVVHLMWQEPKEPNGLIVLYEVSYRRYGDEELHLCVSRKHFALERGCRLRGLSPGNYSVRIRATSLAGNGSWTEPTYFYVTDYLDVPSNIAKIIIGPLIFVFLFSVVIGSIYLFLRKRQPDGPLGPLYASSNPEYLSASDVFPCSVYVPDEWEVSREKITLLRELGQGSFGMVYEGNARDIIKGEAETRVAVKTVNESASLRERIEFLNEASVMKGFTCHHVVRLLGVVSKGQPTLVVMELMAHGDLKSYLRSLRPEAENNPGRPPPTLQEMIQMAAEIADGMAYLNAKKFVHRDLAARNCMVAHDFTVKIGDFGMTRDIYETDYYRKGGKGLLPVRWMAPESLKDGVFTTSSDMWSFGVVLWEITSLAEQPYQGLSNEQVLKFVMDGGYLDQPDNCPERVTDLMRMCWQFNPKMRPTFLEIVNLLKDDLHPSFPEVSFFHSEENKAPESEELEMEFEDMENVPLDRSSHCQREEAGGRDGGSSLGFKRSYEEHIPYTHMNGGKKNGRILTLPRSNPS
For `COc1cc2ncn(-c3cc(OCc4cccs4)c(C(N)=O)s3)c2cc1OC`, the inhibition is -0.44%. On the same count and under the same terms, to `COc1cc(C)c(N(C)C(=O)CN(C)C)cc1Nc1nc(Nc2cccc(F)c2C(N)=O)c2cc[nH]c2n1` belongs 52.5%.

For `CN(C)CCCNc1nccc(-c2c(-c3ccc(F)cc3)nn3cc(C(F)(F)F)ccc23)n1`, the inhibition is 0.53%.

Consider `COc1cccc(/C=N/Nc2ncnc3c2cnn3-c2cccc(OC)c2)c1`, for which the inhibition was found to be 6.27%.

Consider `CCC(=O)Nc1ccc(C)c(-c2ccc(C(=O)NCC3CC3)cc2)c1`, for which the inhibition turned out to be 4.28%. For `CCS(=O)(=O)c1ccc(OC)c(Nc2ncc(-c3cccc(-c4ccccc4F)c3)o2)c1`, the inhibition turned out to be 2.01%.

Turning to `C#Cc1cccc(Nc2ncnc3ccc(OCCCCNCCS(C)(=O)=O)cc23)c1`, the inhibition turned out to be 8.82%. As for `CS(=O)(=O)CCNCc1ccc(-c2ccc3ncnc(Nc4ccc(OCc5ccccc5)c(Br)c4)c3c2)o1`, the inhibition is 2.87%. Same read-out and setting: to `COc1cc2ncn(-c3cc(OCCc4ccccc4)c(C(N)=O)s3)c2cc1OC` belongs 2.51%. Same read-out and setting: the value for `NS(=O)(=O)c1ccc(N/N=C2\C(=O)Nc3ccc(-c4cnco4)cc32)cc1` was 1.72%; that for `Cc1ccc(C(=O)NC2CCC2)cc1-c1ccc(C(=O)NCC2CC2)cc1` was 4.44%; that for `COc1ccc2cc(-c3c(-c4ccncc4)nc(-c4ccc([S+](C)[O-])cc4C)n3C)ccc2c1` (configuration not stated) was 0.15%. The same measure, in the same setting: the value for `COc1cc(N2CCN(C(C)C)CC2)ccc1Nc1nc(Nc2ccc(F)cc2C(=O)NC[C@@H](O)CO)c2cc[nH]c2n1` was 110%. `COc1ccc2ncn(-c3cc(O[C@H](C)c4ccccc4Cl)c(C(N)=O)s3)c2c1`: the inhibition was 0.89%. Same read-out and setting: to `Fc1ccc(-c2nc3n(c2-c2ccncc2)CCS3)cc1` belongs 7.27%; to `CN1CCN(CCCNc2nc3ccc(Oc4ccc(NC(=O)Nc5cc(C(F)(F)F)ccc5F)cc4)cc3[nH]2)CC1`, -3.22%. On to `Fc1ccc(-c2c(-c3ccncc3)nc3n2CCS3)cc1`, for which the inhibition was 5.99%. On the same count and under the same terms, to `NCc1ccc(-n2c(-c3nonc3N)nc3cnccc32)cc1` belongs 8.46%; to `CCS(=O)(=O)c1ccc(OC)c(Nc2ncc(-c3ccccc3Cl)o2)c1`, -0.92%. Still for that read-out and setting: to `Fc1ccc(-c2ncn(C3CCNCC3)c2-c2ccnc(Oc3ccc(F)c(F)c3)n2)cc1` belongs -2.06%; to `Fc1ccc(-c2ncn(C3CCNCC3)c2-c2ccnc(Oc3ccc(Oc4ccccc4)cc3)n2)cc1`, 7.04%; to `C[C@@H](Oc1cc(-n2cnc3ccc(OC4CCN(C)CC4)cc32)sc1C(N)=O)c1ccccc1Cl`, 10.4%. As to `c1ccc(-c2n[nH]cc2-c2ccnc(-c3ccc(OCCN4CCOCC4)cc3)c2)nc1`, the inhibition was -2.85%. In the case of `c1ccc(Oc2ccc(Nc3ncc(-c4ccccc4)o3)cc2)cc1`, the inhibition was found to be 4.11%. On the same count and under the same terms, to `COc1cccc(-n2cnc3c(N/N=C/c4ccncc4)ncnc32)c1` belongs -2.78%. Same read-out and setting: to `C[C@@H](Oc1cc(-n2cnc3ccc(OCC4CCN(C)CC4)cc32)sc1C(N)=O)c1ccccc1Cl` belongs 6.64%. Same read-out and setting: to `CCN(CC)Cc1ccc(Nc2nccc(-c3cnn4ncccc34)n2)cc1` belongs 21.9%; to `Cc1nnc(-c2ccc(C)c(-c3ccc(C(=O)NCc4ccc(Cl)cc4)cc3)c2)o1`, 5.65%; to `O=C(Nc1n[nH]c2cc(-c3ccccc3)ccc12)C1CC1`, 3.96%.

As to `COc1cc(Nc2ncc3c(C)nc(-c4cccc(Oc5ccccc5)c4)n3n2)cc(OC)c1OC`, the inhibition is 5.22%.

With `Clc1ccc(CNc2nccc(-c3cnn4ncccc34)n2)cc1`, the inhibition was 0.04%.

`CN(C)c1ccc2c(c1)/C(=C/Nc1ccc(S(N)(=O)=O)cc1)C(=O)N2`: the inhibition is 3.88%. Same read-out and setting: to `CNC(=O)c1cncc(/C=C/c2c(C)cccc2C)c1` belongs 0.95%. The same measure, in the same setting: the value for `COc1cc(Nc2ncc3c(C)nc(-c4cccc(C(F)(F)F)c4)n3n2)cc(OC)c1OC` was 5.92%.

The record behind these values is ChEMBL document CHEMBL1961873, “Compounds: GSK PKIS; Assays: Nanosyn kinase panel” (2012).
